Screens as filed in PubChem BioAssay.
In the library only some 12% were active in any assay of this set; here they are far more common.
BAZ2B inh: blocks human BAZ2B | AlphaScreen BAZ2B-H3K14Ac peptide displacement | Potency, µM (highest dose often 114 µM), inactives show at the highest dose activity change, negative = inhibition, most hits filed as inhibitors | 360,000 tested, 4.4% active; note: % is set by controls: 0 for no effect and ±100 for the full control effect; nearly all actives have a fitted effect of over 60% in size
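Protein-peptide AlphaScreen: BAZ2B 50 nM, b-H3K14Ac 50 nM, 1x PBS pH 7.4 + 0.01% Tween-20. Preincubation 30 min RT; cpd 30 min RT (top 110 uM); beads 20 min RT, light-protected.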
G9a block: blocks human histone lysine methyltransferase G9a. Q96KQ7. G9a H3K9 monomethylation, AlphaScreen, 2 h. Potency, µM (titrated, usually from 102 µM), without a hit: top-dose activity, negative = inhibition, hits mostly inhibitors. 350,000 tested, 8.8% active; note: % is set by controls: 0 for no effect and ±100 for the full control effect; nearly all actives have a fitted effect of over 75% in size
Target sequence (Q96KQ7 913-1193 limits assumed): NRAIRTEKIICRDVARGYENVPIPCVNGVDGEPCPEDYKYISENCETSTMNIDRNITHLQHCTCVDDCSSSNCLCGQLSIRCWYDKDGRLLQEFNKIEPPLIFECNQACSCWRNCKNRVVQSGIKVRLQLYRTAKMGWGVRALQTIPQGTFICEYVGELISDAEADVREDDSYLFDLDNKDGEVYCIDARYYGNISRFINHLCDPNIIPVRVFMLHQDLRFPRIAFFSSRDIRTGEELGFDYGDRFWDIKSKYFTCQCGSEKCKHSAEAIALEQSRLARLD
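Compounds were preincubated with 20 nM G9a for 15 min, after which biotinylated H3K9 peptide (500 nM) and SAM (20 uM) started a 2 h room-temperature reaction. Monomethylated product was quantified by antibody-based AlphaScreen chemiluminescence.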
HP1b chromo inh: inhibitors of HP1-beta chromodomain binding to methylated histone tails | P83916 | AID 540317 | AlphaScreen HP1-beta / biotin-H3K9me3 peptide binding | Potency, µM (doses to about 114 µM), for the others: at the highest dose activity change, negative = inhibition, usual class: inhibitors | 390,000 tested, 0.56% active; note: nearly all actives have a fitted effect of over 70% in size
Target sequence (P83916 whole entry, looked up): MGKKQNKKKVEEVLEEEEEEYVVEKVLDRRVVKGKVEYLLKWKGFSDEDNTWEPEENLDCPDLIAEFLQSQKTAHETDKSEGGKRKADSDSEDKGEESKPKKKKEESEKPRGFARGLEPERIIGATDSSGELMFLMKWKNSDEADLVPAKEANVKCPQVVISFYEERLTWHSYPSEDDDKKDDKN
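HP1-beta protein (50 nM final) preincubated 30 min at room temperature with biotinylated H3(1-18)K9me3 peptide (50 nM) in PBS pH 7.4, 0.01% Tween-20, then compound added for 30 min. AlphaScreen streptavidin donor/nickel chelate acceptor beads (10 ug/mL final), 30 min dark, luminescence read.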
Sfp PPTase inh: blocks B. subtilis Sfp PPTase activity; Biochemical Sfp PPTase activity, qHTS; Potency, µM, for the others: largest response in the series, negative = inhibition, usual class: inhibitors; 310,000 tested, 3.5% active; AID 1490;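 note: the enzyme is Sfp with the accession as filed and its product quenches rhodamine fluorescence; 0% = enzyme reaction without inhibitor and -100% = no enzyme wells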
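Fluorescence-quenching assay: 15 nM Sfp-PPTase preincubated 15 min at room temperature with compound, then 5 uM rhodamine-CoA and 12.5 uM BHQ-2-labelled YbbR peptide added. Fluorescence (ex 525/em 598 nm) read at start and after 30 min; difference gives rate.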
JMJD2A Tudor: JMJD2A Tudor domain (human) inhibition; O75164; Potency, µM (titrated, usually from 114 µM), without a hit: at the highest dose activity change, negative = inhibition, actives largely listed as inhibitors; 390,000 tested, 4.4% active; AlphaScreen JMJD2A-Tudor / H3K4me3 peptide binding; AID 504339; note: % is set by controls: 0 for no effect and ±100 for the full control effect; nearly all actives have a fitted effect of over 50% in size
The depositor's hits bear a star; ? = inconclusive; . = no result shown; ! = not active in a repeat; [ ] = dose if it differs, or a comment. Calls come from the whole dose curve; as a rule, active = well fitted curve in the direction sought with a large enough effect; inconclusive = small, poorly fitted or top-dose-only effect, or another doubt; inactive = no such curve, though single readings can be large; an effect the other way counts as inactive or inconclusive. Potency is the fitted concentration of half-maximal effect.

SMILES	BAZ2B inh	G9a block	HP1b chromo inh	Sfp PPTase inh	JMJD2A Tudor
N#Cc1nc(-c2ccccc2Cl)oc1NCc1ccco1	50µM*	?	-30%	-13%	?
O=c1cc(-c2ccccc2)oc2cc(OCc3ccccc3)cc(O)c12	-25%	-6%[59 µM]	20%	1%	-17%[11.4 µM]
O=C(O)c1ccc2c(=O)[nH]c(CN3CCOCC3)nc2c1	?	?	14%	-21%	35µM*
O=C(CN1CCOCC1)Nc1scc(-c2ccccc2)c1C(=O)N1CCOCC1	-1%	-10%	17%	1%	-8%
COCCNC(=O)c1cnn2c(C(F)(F)F)cc(-c3ccc(C)cc3)nc12	-21%	.	1%	11%	-23%
CCC(=O)Nc1nc(N)n(-c2ccccc2)n1	?	6%[59 µM]	17%	14%	-27%
C=C1C(=O)[C@@]23[C@H](O)C[C@@H]4C(C)(C)CC[C@H](O)[C@]4(C)[C@@H]2C[C@H](O)[C@@H]1[C@H]3O	16%	-2%	50%	45µM*	-6%
C#CCOCCOCCOCCNc1nc(N2CCN(C(=O)[C@H](CCCCN)n3cc([C@@H](N)[C@H](C)CC)nn3)CC2)nc(N2CCN(C(=O)[C@H](CCC(=O)O)n3cc([C@@H](N)CCCCN)nn3)CC2)n1	.	.	65%	.	?
CCOC(=O)c1c(N)sc2c1CCS(=O)(=O)C2	-4%	8.9µM*	?	56µM*	?
CCn1cnc2cc(NCc3cccs3)ccc21	?	45µM*	7%	12%	-32%
O=C(CSCc1ccc(F)cc1)NCc1ccc(F)cc1	0%	18%[59 µM]	28%	22%	100µM*!
O=C(NCc1ccco1)c1cc2ccc(O)cc2oc1=O	56µM*	-26%[59 µM]	2%	28µM*	-26%
O=C(/C=C/c1ccco1)Nc1cccc(NC(=O)/C=C/c2ccco2)n1	?	10µM*	-7%	3%	?
COc1ccc(S(=O)(=O)N(C)CC(=O)Nc2ccccc2C(F)(F)F)cc1	9%	15%[59 µM]	13%	2%	-3%
CC1c2ccccc2SC(CCCN(C)C)c2ccccc21 (stereo not drawn)	1%	56µM*	9%	45µM*	-10%
COc1ccc(C)cc1NC(=O)NCCn1nnc2cc(S(=O)(=O)N(C)C)ccc21	-9%	24%[59 µM]	17%	.	-10%
COc1ccc(S(=O)(=O)N2CC(=O)Nc3ccccc32)cc1Cl	-7%	.	32%	7%	-5%
Cc1cc(O)c(/C=N/Nc2ccc(Cl)cc2)c(=O)o1	2%[57.1 µM]	8.9µM*	-14%	79µM*	?
COc1ccc(S(=O)(=O)N2CCN(CC(=O)c3ccc(O)c(O)c3)CC2)cc1	-38%	28µM*	16%	45µM*	?
CCNC(=S)NNC(=O)c1ccccc1Cl	-2%	5%[59 µM]	29%	12%	-12%
CCOc1ccc(N2C(=O)c3cccnc3C2Nc2ccc(C)c(C)c2)cc1 (stereo not drawn)	-31%	89µM*	3%	11%	-20%
Cc1cccc(N=C2NN=C(c3ccccc3F)CS2)c1C	-28%	?	24%	1%	-13%
O=C(CC(C(=O)O)c1ccc(Cl)cc1)c1ccccc1 (stereo not drawn)	-3%	-33%	32%	1%	-10%
N#CCCN/N=C(/Cc1nc2ccccc2[nH]1)c1cccc(Cl)c1	-14%	?	34%	9%	-26%
CC(C)n1cc(C(=O)N2CCCC(Nc3ccc(F)c(F)c3)C2)cn1 (stereo not drawn)	-2%	23%	20%	8%	-3%
SMILES	BAZ2B inh	G9a block	HP1b chromo inh	Sfp PPTase inh	JMJD2A Tudor
Cc1cccc(NC(=O)CC2(CC(=O)O)CCCC2)c1	9%	20%	19%	16%	-5%
CN(c1ccc(C(=O)Nc2ccc(Cl)cn2)cc1)S(=O)(=O)c1ccccc1	-11%	5%[59 µM]	50%	-4%	-8%
CCCCN(C)CCCNC(=O)c1cc(Nc2ccc(OC)c(OC)c2)nc2ccccc12	-26%	71µM*	-6%	3%	?
CCOC(=O)N1CCN(C(=S)NC(=O)c2cc(Br)ccc2Cl)CC1	-15%	?	7%	31%	-12%
CCOC(=O)CSC1=NC(=O)/C(=C/c2ccc(OC)cc2)S1	-7%	7.1µM*	16%	18µM*	-21%
CCOC(=O)[C@H]1[C@H]2COc3ccc(Br)cc3[C@@H]2N2C(=O)CN(Cc3ccc(C)cc3)C(=O)[C@@]12C	-6%	7%[0.501 µM]	12%	.	-25%
CN(CC(=O)Nc1ccc(OC(F)(F)F)cc1)S(=O)(=O)c1ccc2c(c1)CCC(=O)N2	-34%	14%[59 µM]	35%	.	-8%
C=CCNc1nc(-c2c(C)nc3sccn23)cs1	-11%	28µM*	18%	-16%	-30%
S=C(N/N=C/c1ccc(Cl)cc1)N1CCOCC1	?	?	-6%	-1%	-28%
COc1ccccc1-c1nc(C#N)c(N2CCN(c3ccccc3)CC2)o1	11µM*	?	?	11%	?
NC(=O)c1c(-c2cccs2)csc1N	?	-50%[12.7 µM]	-12%	40µM*	?
C#CCOCCOCCOCCNc1nc(N2CCN(C(=O)[C@H](Cc3ccc(O)cc3)n3cc(CCO)nn3)CC2)nc(N2CCN(C(=O)[C@H](Cc3ccc(O)cc3)n3cc(CCO)nn3)CC2)n1	?	35µM*	.	13%	.
O=[N+]([O-])c1cccc(C(=S)N2CCN(c3ccccc3F)CC2)c1	?	20µM*	?	-20%	?
Nc1c(N=Nc2ccc(-c3ccc(N=Nc4cc(S(=O)(=O)O)c5ccccc5c4N)cc3)cc2)cc(S(=O)(=O)O)c2ccccc12	.	3.5µM*	.	45µM*	.
CCOc1ccc(C(=O)c2ccc(OC)c(O)c2O)cc1	.	-46%[2.33 µM]	.	-52%	.
Cc1nnc(SCC(=O)Nc2nccs2)[nH]c1=O	2%	.	17%	-11%	-16%[11.4 µM]
COC(=O)N1C(=O)[C@](CC(C)C)(c2ccccc2)N1C(=O)OC	-3%	79µM*	69%	-18%	-1%
CCN1C(=O)[C@@H]2C(C(=O)c3cnccn3)=NN[C@@H]2C1=O	-14%	.	-2%	-15%	45µM*
COc1ccc(/C=C2\SC(=S)N(CC(=O)OCC(=O)Nc3ccc([N+](=O)[O-])cc3OC)C2=O)cc1	?	.	13%	?	-14%
Nc1nonc1-n1nnc(C(=O)N/N=C/c2cccc(Cl)c2)c1CN1CCCCCC1	.	.	49%	.	-12%
COc1ccccc1CCC(=O)OCC(=O)Nc1ccc(C)c(S(=O)(=O)N2CCCCC2)c1	12%	8%[0.501 µM]	14%	.	-30%
O=C(C1=C(O)C(=O)N(c2ncccn2)C1c1ccc(Cl)cc1)c1ccco1 (stereo not drawn)	71µM*	.	18%	-5%	-22%
COc1ccc(OCC(O)CN2CCOCC2)cc1 (stereo not drawn)	4%	-10%[0.501 µM]	13%	20%	7%
Cc1c(NC(=O)c2ccc(-c3ccccc3)cc2)cccc1C(=O)O	-4%	-3%	24%	20%	4%
